High-throughput results from PubChem.
miR-21 reporter: qHTS Assay for Modulators of miRNAs and/orActivators of miR-21 | HeLa miR-21 FLuc reporter, luciferase, 48 h | AID 2288, 2010 | 340,000 tested, under 10 active | Potency, µM (series often up to 38.3 µM), inactives show at the top dose activity change, positive = activation, actives largely listed as activators;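 further: % of control where 0% means no effect; miR-21 action dims this reporter so a rising signal means less miR-21 action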
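Luminescence from a firefly luciferase reporter carrying a miR-21 binding site downstream, stably expressed under a CMV promoter in HeLa cells that make miR-21 endogenously, reports miRNA modulation after 48 h compound exposure up to approximately 40uM final.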
LMNA splice mod: qHTS Assay for Modulators of Lamin A Splicing; AID 1487, 2009; HeLa LMNA splicing GFP/RFP minigene ratio, 48 h; Potency, µM (series often up to 46.1 µM), without a hit: at the highest dose ratio change, negative = inhibition, most hits filed as inhibitors; 0.01% of 200,000 active; active means well fitted inhibition curve with a large enough effect in the signal ratio, with a control signal flat, not every such curve was filed as active; inconclusive means small, poorly fitted or top-dose-only effect, or effect the other way, or a change in a side signal; the % refers to the signal ratio; further: potency means the concentration at half of the fitted maximal effect; on the % scale 0 is the no-effect control and ±100 the full control effect
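S3 HeLa cells stably expressing lamin A-EGFP splicing minigene plus DsRed2, 600 cells/well, 48 h compound exposure at 37C. Laser-scanning cytometry; analysed as GFP (500-530 nm)/RFP (575-640 nm) total intensity ratio; 0.5% DMSO vehicle.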
KDM4E inh: qHTS Assay for Inhibitors of Human Jumonji Domain Containing 2E (JMJD2E); Lysine-specific demethylase 4E (Homo sapiens), B2RXH2; 1.6% of 230,000 active; Potency, µM (titrated, usually from 57.1 µM), without a hit: at the highest dose activity change, negative = inhibition, most hits filed as inhibitors; JMJD2E catalytic domain, FDH-coupled NADH fluorescence (FDH is formaldehyde dehydrogenase);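 further: potency means the concentration at half of the fitted maximal effect; 0% = wells with enzyme and -100% = buffer wells without enzyme; nearly all actives have a fitted effect of over 50% in size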
Target sequence (B2RXH2 1-337 limits assumed): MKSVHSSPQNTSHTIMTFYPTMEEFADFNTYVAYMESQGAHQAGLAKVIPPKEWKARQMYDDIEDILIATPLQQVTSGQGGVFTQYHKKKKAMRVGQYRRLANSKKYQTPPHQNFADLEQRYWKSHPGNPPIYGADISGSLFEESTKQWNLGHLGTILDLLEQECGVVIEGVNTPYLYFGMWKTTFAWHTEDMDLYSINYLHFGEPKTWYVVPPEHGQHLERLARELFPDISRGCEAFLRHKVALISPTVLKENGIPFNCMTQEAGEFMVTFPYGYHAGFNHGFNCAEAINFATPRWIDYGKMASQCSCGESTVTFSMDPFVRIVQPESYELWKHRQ
Sfp PPTase inh: qHTS Assay for Inhibitors of Bacillus subtilis Sfp phosphopantetheinyl transferase (PPTase) | Biochemical Sfp PPTase activity, qHTS | 3.5% of 310,000 active | Potency, µM, for the others: largest response in the series, negative = inhibition, usual class: inhibitors | AID 1490, 2009;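 further: the enzyme is Sfp with the accession as filed and its product quenches rhodamine fluorescence; potency means the concentration at half of the fitted maximal effect; 0% = enzyme reaction without inhibitor and -100% = no enzyme wells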
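With Hepes-Na pH 7.6 buffer containing 10 mM MgCl2, Sfp (15 nM) modified BHQ-2-YbbR (12.5 uM) using rhodamine-CoA (5 uM). Two reads 30 minutes apart at 525/598 nm yielded each well's rate.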
G9a block: qHTS Assay for Inhibitors of Histone Lysine Methyltransferase G9a; Histone-lysine N-methyltransferase EHMT2 (Homo sapiens), Q96KQ7; G9a H3K9 monomethylation, AlphaScreen, 2 h; Potency, µM (highest dose often 102 µM), for the others: at the highest dose activity, negative = inhibition, usual class: inhibitors; 8.8% of 350,000 active; AID 504332, 2011; further: potency means the concentration at half of the fitted maximal effect; on the % scale 0 is the no-effect control and ±100 the full control effect; nearly all actives have a fitted effect of over 75% in size
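Signal arises when biotinylated H3K9 peptide, once monomethylated, bridges streptavidin donor and antibody-captured acceptor beads. Enzyme at 20 nM was preincubated 15 min with test compounds; peptide 500 nM and SAM 20 uM then reacted for 2 h.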
ALDH1A1 block: qHTS Assay for Inhibitors of Aldehyde Dehydrogenase 1 (ALDH1A1); Purified ALDH1A1, NADH fluorescence, propionaldehyde substrate; Potency, µM (doses to about 75.3 µM), for inactives: top-dose activity, negative = inhibition, usual class: inhibitors; 7.3% of 220,000 active; AID 1030, 2008; active means well fitted inhibition curve with a large enough effect, not every such curve was filed as active; inconclusive means small, poorly fitted or top-dose-only effect, or another doubt; inactive means no such curve, though single readings can be large or run the other way;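 further: potency means the concentration at half of the fitted maximal effect; plate controls were no enzyme wells and a reference inhibitor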
An asterisk follows results filed as active; ? = inconclusive; · = not tested or not shown; [ ] = dose if it differs, or a comment. An excerpt weighted towards active compounds, which were near 13% of everything screened. Unless noted, the call rests on the fitted dose curve; in most records, active means well fitted curve in the direction sought with a large enough effect; inconclusive means small, poorly fitted or top-dose-only effect, or another doubt; inactive means no such curve, though single readings can be large; an effect the other way counts as inactive or inconclusive.

SMILES | miR-21 reporter | LMNA splice mod | KDM4E inh | Sfp PPTase inh | G9a block | ALDH1A1 block
CCC1=[N+](CC(=O)c2ccc(C)cc2)CCn2c(C)ccc21 | -28.2% | ? | ? | -8.3% | ? | -13.2%
CC1CC2=C(NC(=S)NC2c2ccccc2F)/C(=C/c2ccccc2F)C1 (stereo not drawn) | -0.7% | · | -12.4% | ? | 17.8µM* | 0.562µM*
Cc1[nH]c(=S)c(C#N)c(-c2ccco2)c1C(=O)N(C)C | -4.5% | · | ? | 10µM* | 3.55µM* | 28.2µM*
CC(/C=C/c1ccc(N(C)C)cc1)=N/N=C1/NC(=O)CC(C(=O)Nc2ccc(Cl)cc2)S1 (stereo not drawn) | -37.3% | -17.3% | 7.0% | 4.9% | 31.6µM* | 25.1µM*
COc1cccc(-c2cc(C(=O)N3CCCc4ccccc43)no2)c1 | -53.3% | -5.7% | 8.3% | 1.3% | 26.9%[12.7 µM] | ?
CCOC(=O)COc1ccc(CC)cc1C(=O)c1ccn2nc(-c3ccc(C)cc3)cc2n1 | 28.1% | · | · | · | 22.9%[59 µM] | ·
CN1c2ccccc2-c2nc3ccccc3n2C1c1ccncc1 (stereo not drawn) | -1.3% | -10.6% | ? | 7.2% | -35.6%[12.7 µM] | -8.3%
CCOc1ccc(-n2c(-c3ccco3)n[nH]c2=S)cc1 | -4.1% | 4.2% | ? | 50.1µM* | 3.16µM* | ?
Fc1ccc(Br)cc1C1C=C(c2ccc(Br)cc2)Nc2nnnn21 (stereo not drawn) | -7.0% | 2.8%[46 µM] | · | · | 11.2µM* | ·
COC(=O)C1=CO[C@@H](O)[C@@H]2C(CO)=CC[C@H]12 | · | · | · | · | 0.7%[59 µM] | ·
Cc1ccc(C2C(C#N)=C(N)Oc3nc(-c4ccccc4)[nH]c32)o1 (stereo not drawn) | -1.1% | 0.4% | -15.2% | 10.2% | 50.1µM* | -7.1%
CCc1c(C)sc(NC(=O)c2cc(C(C)C)on2)c1C#N | -38.8% | 15.9%[46 µM] | -7.1% | -18.7% | ? | 17.8µM*
Cc1ccccc1NC(=O)/C(=C/c1ccco1)c1ccccc1 | -7.1% | -4.4% | -6.7% | 56.2µM* | 31.6µM* | -8.9%
Cn1c(=O)c2c(nc(CN3CCC(C(N)=O)CC3)n2Cc2ccccc2Cl)n(C)c1=O | -2.1% | 1.2% | -2.8% | 17.8% | -9.7%[59 µM] | 12.6µM*
O=C(NCc1ccco1)C(c1ccncc1)N(C(=O)Cn1nnc2ccccc21)c1ccccc1F (stereo not drawn) | -3.5% | · | · | 7.8% | ? | ·
COc1ccc(OC)c(NC(=O)Cn2ncc3c2-c2ccccc2OC3)c1 | -1.5% | · | · | · | 5.2%[59 µM] | ·
O=C(N/N=C/c1sc(N2CCOCC2)nc1-c1ccccc1)c1ccccc1Cl | -0.2% | · | 2.0% | -4.2% | 34.6%[59 µM] | ?
O=C(c1cc(-c2cccs2)on1)N1CCCc2ccccc21 | -37.5% | -6.1% | -9.8% | -12.1% | -11.6%[59 µM] | 14.1µM*
CC(NC(=O)CCn1c(=O)c2cccn2c2ccc(F)cc21)c1ccccc1 (stereo not drawn) | -5.0% | ? | · | · | 0.2%[59 µM] | ·
CCSc1nc(=O)c2c(n1C)NC(=O)CC2c1ccc(O)cc1OC (stereo not drawn) | -2.0% | 1.1%[46 µM] | · | · | -1.5%[59 µM] | ·
CCCN(CCC)CCNC(=O)C1CCN(c2nc3ccc(CC)cc3s2)CC1 | 16.6% | · | · | · | -29.9%[59 µM] | ·
S=C(NN=C1C2CC3CC(C2)CC1C3)Nc1ccccc1 | -26.4% | 5.4% | -8.6% | ? | ? | ?
Nc1c(S(=O)(=O)c2ccccc2)csc1C(=O)O | -2.5% | · | -11.5% | 10.7% | -8.1% | 16.8%
O=C1CC(SCCc2nc3ccccc3[nH]2)C(=O)N1c1ccc(Cl)cc1 (stereo not drawn) | 1.1% | -0.2% | -2.0% | -13.1% | -48.9% | ?
COc1ccccc1C(=O)NCCC(=O)NNC(=O)c1ccccc1O | · | · | · | · | 42.7% | ·
